This is part of a sample that, as a whole, favours compounds with a hit. Of some 83,000 tested, about 20% had one in any assay.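 How to read the values: 0–100, growth inhibition (40 = 60% inhibited); 0, no net growth; -100 to 0, cell death (-40 = 40% of starting cells died; -100 = all dead).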 Active and inactive are the calls of the source.

The experiment concerns NCI-H522 lung. Kind of experiment: NCI-60 one-dose screen, 48 h (100 = growth as untreated, 0 = no growth, -100 = all killed). To be noted: 10 µM unless noted. The protocol:
Growth inhibition of the NCI-H522 human Non-Small Cell Lung tumor cell line is measured as a screen for anti-cancer activity. Cells are grown in 96 well plates and exposed to the test compound for 48 hours. Compounds are tested at a single concentration, which is 10^-5 M for most compounds. The reported endpoint is percent growth (GI% or GIPRCNT), where numbers from 0 - 100% represent growth inhibition, and numbers from -100% - 0 represent cell death. For example, a value of 40 represents 60% growth inhibition. A value of 0 means no net growth occurred over the course of the experiment. A value of -40 indicates 40% of cells at the beginning of the experiment died by the end of the experiment. A value of -100 means all cells are dead at the end of the experiment.
NCI-60 Human Tumor Cell Lines Screen was performed using the standard one-dose NCI protocol, which is described in more detail at https://dtp.cancer.gov/discovery_development/nci-60/default.htm.
Compounds with GIPRCNT values below 10 were considered active. Activity score was based on GIPRCNT using the following formula: […]
Score is 0 for GIPRCNT values of 100 or above, 50 for GIPRCNT values of 0, and 100 for GIPRCNT values of -100.
In the case of `CCOP(=O)(OCC)OC[C@]12CCC(C)(C)C=C1[C@H]1CC[C@@H]3[C@@]4(C)CC[C@H](OP(=O)(OCC)OCC)C(C)(C)[C@@H]4CC[C@@]3(C)[C@]1(C)CC2`, the growth was -59.1% (active).
For `CCn1c(SCC(=O)Nc2cccc(C(=O)/C=C/c3ccc(Br)cc3)c2)nc2ccccc2c1=O`, the growth is 84% (inactive).
Regarding `CC(=O)N1N=C(c2cccc(-n3cccc3)c2)CC1c1cccc(F)c1` (stereo not given), the growth was 94.8% (inactive).
Regarding `Cc1ccc(-c2cc3nc(C(Cl)Cl)nc(-c4cccs4)n3n2)cc1`, the growth was 97.9% (inactive).
In the case of `COc1c(N2CC3CCCNC3C2)c(F)cc2c(=O)c(C(=O)N/N=C/c3ccccc3)cn(C3CC3)c12` (stereo not given), the growth was 109% (inactive).
As to `O=c1[nH]c(Sc2sc3ccc(Cl)cc3c2CBr)nc(=S)[nH]1`, the growth was 13% (inactive).
`CC1=CC(=O)C2=C(C)CC(OC(=O)CCc3ccccc3)[C@@H]3[C@H](OC(=O)[C@@H]3C)[C@@H]12` (stereo not given in full): the growth is 77.4% (inactive).
On to `CC(C)(C)c1ccc(C(=O)Nc2nc3ccc(O)cc3s2)cc1`, for which the growth is 52.6% (inactive).
For `COc1ccc2c(c1)c(CC(=O)[Se]CC(=O)O)c(C)n2C(=O)c1ccc(Cl)cc1`, the growth was 100% (inactive).
For `CCO/C=N/C1=C(C#N)C(c2ccc(OC)cc2)c2sc3c(C)cccc3c2O1` (stereo not given), the growth is -3.87% (active).
`O=C1C(c2ccccc2)=C(N2CCc3ccccc32)OC1(Cl)Cl`: the growth is 75.3% (inactive).
Under `COc1ccccc1N1CCN(C2=CC(=O)C(C)=C(C)C2=O)CC1` stands 88.1% (inactive); under `CCC(NC(c1cc2cccc3ccc4cccc1c4c32)c1nnnn1C(C)(C)C)C1CCCCC1` (stereo not given), 60.1% (inactive); under `COc1ccc(/C=C(\C#N)C(=O)N2c3ccccc3Sc3ccc(SC)cc32)cc1F`, 84.5% (inactive).
As for `O=C1/C(=C/C=C/c2ccco2)SC(=S)N1C1CCCCC1`, the growth was 75.9% (inactive).
`CC(C)(C)c1ccc(CC(=O)Nc2sc3c(c2C(N)=O)CCC(=O)C3)cc1`: the growth was -49.3% (active).
`NC(N)=Nc1ccc(Oc2cccc(Oc3ccc(Cl)c(C(F)(F)F)c3)c2)cn1`: the growth was -67.9% (active).
For `NS(=O)(=O)c1ccc(Nc2nc(N/N=C/c3ccc(Cl)cc3)nc(Nc3ccccc3)n2)cc1`, the growth is 79.1% (inactive).
Under `COc1ccc([C@@H]2c3[nH]c4ccccc4c3C[C@H]3C(=O)N(C4CCN(CC5CCCCC5)CC4)CC(=O)N23)c(OC)c1` stands 85.2% (inactive).
Consider `C=CCn1c(SCC(=O)Nc2ccc(C(=O)/C=C/c3ccc(C)cc3)cc2)nnc1-c1c[nH]c2ccccc12`, for which the growth is 81.3% (inactive).
Consider `NS(=O)(=O)c1ccc(Nc2nc(SCC(=O)c3ccc(Cl)cc3)nc3c2CCCC3)cc1`, for which the growth was 67.7% (inactive).
As for `CCO/C=N/C1=C(C#N)C(c2ccc(F)cc2)c2sc3c(C)cccc3c2O1` (stereo not given), the growth is 7.88% (active).
As for `COc1c(N2CC3CCCNC3C2)c(F)cc2c(=O)c(C(=O)N/N=C/c3ccc4c(c3)OCO4)cn(C3CC3)c12` (stereo not given), the growth was 29.3% (inactive).
As to `CC1(COc2ccc3ncc(C#Cc4cncc(C(=O)Nc5cccc(C(F)(F)F)c5)c4)n3n2)COC1`, the growth is 75.5% (inactive).
For the compound `NS(=O)(=O)c1ccc(-n2cc(CN3CCCCC3)nn2)cc1`, the growth was 95.8% (inactive).
For the compound `CC(C)c1ccc(NCc2cn(-c3ccc(C(=O)O)cc3)nc2-c2cc(C(F)(F)F)cc(C(F)(F)F)c2)cc1`, the growth is 85% (inactive).
`COc1cc(OC)c(S(N)(=O)=O)cc1C(C)=O`: the growth is 103% (inactive).
For `CN1CCN(c2ccc(/C=N/Nc3nc4ccccc4c(=O)n3-c3ccccc3)cc2)CC1`, the growth is 93% (inactive).
Regarding `O=C(CSc1nc2ccccc2c(=O)n1-c1ccc(Cl)cc1)N/N=C/c1ccc(N2CCCCC2)cc1`, the growth was 88.1% (inactive).
As to `CCO/C=N/C1=C(C#N)C(c2ccc(Cl)cc2)c2sc3c(CC)cccc3c2O1` (stereo not given), the growth was 7.65% (active).
On to `C=CCOc1cccc(/C=C2\SC(=S)N(C3CC(=O)N(c4ccc(Br)cc4)C3=O)C2=O)c1` (stereo not given), for which the growth is 101% (inactive).
With `Fc1ccc(-c2cc3nc(C(Cl)Cl)nc(-c4ccc(F)cc4)n3n2)cc1`, the growth was 0.105% (active).
Regarding `NC(N)=Nc1ccc(Oc2cccc(Nc3ccc(Cl)c(C(F)(F)F)c3)c2)cn1`, the growth is -59.5% (active).
On to `O=C(CCn1c[n+](CC(=O)c2ccc(F)cc2)c2ccccc21)Nc1cccc2cccnc12`, for which the growth was 67.5% (inactive).
As for `COc1ccc(/C=C(/C)c2ccc3ccc(OC)cc3[o+]2)c(O)c1`, the growth is 53.1% (inactive).
For the compound `CC(C)(C)n1cc(-c2ccnc(NCCCNS(=O)(=O)c3cccc(F)c3)n2)c(-c2ccc(Cl)c(O)c2)n1`, the growth is 89.9% (inactive).
As for `Nc1ccccc1NC(=O)c1ccc(NC(=O)C/C=C/c2cccnc2)cn1`, the growth is 0.109% (active).
Consider `Cn1ccnc1C(=O)/C=C/c1ccc(NC(=O)c2c(F)c(F)c(F)c(F)c2F)cc1`, for which the growth was 94.3% (inactive).
In the case of `O=C(NCCN1CCCC1)c1ccc(-c2nc3ccc4[nH]ncc4c3c3c2CCCC3)cc1`, the growth was -29.2% (active).
Take `CC1=N[C@@H]2CN(C(=O)OC(C)(C)C)C[C@@H]2n2c1cc1ccccc1c2=O`: the growth is 98.6% (inactive).

The values are drawn from PubChem BioAssay (NCI).
